Source: the antibiotic and cytotoxicity screens of Wong et al. (2023)
The campaign covered roughly 39,000 compounds. About 3,300 (8.5%) were called active. The full list was thinned out, with actives kept by preference.

These compounds were tested on HepG2 (assay: cytotoxicity call (relative viability < 0.9)). Details: 10 µM.

SMILES	cytotoxicity call
C[C@@H]1CN([C@@H](C)CO)C(=O)c2cc(NC(=O)C3CCCCC3)ccc2O[C@@H]1CN(C)Cc1ccc(Oc2ccccc2)cc1	inactive
C[C@@H]1CCCCO[C@@H](CN(C)Cc2ccncc2)[C@@H](C)CN([C@H](C)CO)C(=O)c2cc(NS(C)(=O)=O)ccc2O1	inactive
CN1CCN(C(=O)C[C@@H]2CC[C@H]3[C@@H](COC[C@H](O)CN3CC3CCCC3)O2)CC1	inactive
C[C@@H]1CCCCO[C@H](CN(C)C(=O)Nc2ccc(C(F)(F)F)cc2)[C@H](C)CN([C@H](C)CO)C(=O)c2cc(NC(=O)Nc3ccc(F)cc3)ccc2O1	inactive
CN(CCCCCCCCCCN(C)C(=O)Oc1cccc([N+](C)(C)C)c1)C(=O)Oc1cccc([N+](C)(C)C)c1	inactive
C[C@@H]1CCCCO[C@@H](CN(C)Cc2ccc(C(F)(F)F)cc2)[C@H](C)CN([C@@H](C)CO)C(=O)c2cc(NC(=O)NC3CCCCC3)ccc2O1	active
N=C(N)N1CCc2ccccc2C1.O=S(=O)(O)O	inactive
C[C@@H]1CCCCO[C@H](CN(C)S(=O)(=O)c2cccs2)[C@H](C)CN([C@H](C)CO)C(=O)c2cc(NS(=O)(=O)c3ccc(Cl)cc3)ccc2O1	inactive
Cc1ccc(S(=O)(=O)N(C)C[C@@H]2OCCCC[C@@H](C)Oc3ccc(NC(=O)Cc4ccccc4)cc3C(=O)N([C@@H](C)CO)C[C@@H]2C)cc1	inactive
C[C@@H]1CN([C@H](C)CO)C(=O)c2cc(NC(=O)c3ccncc3)ccc2O[C@H]1CN(C)Cc1ccc2c(c1)OCO2	inactive
C=CCC[C@@H](Cc1ccc(F)cc1)C(=O)OC[C@@H](Cc1c[nH]c2ccccc12)NC(=O)[C@@H](CC=C)CC(=O)N[C@H](CO)Cc1ccccc1	inactive
Cc1noc(C)c1NC(=O)N(C)C[C@@H]1Oc2c(NC(=O)Nc3cccc4ccccc34)cccc2C(=O)N([C@@H](C)CO)C[C@@H]1C	inactive
C[C@@H]1CCCCO[C@H](CN(C)S(=O)(=O)c2ccc(Cl)cc2)[C@@H](C)CN([C@H](C)CO)C(=O)c2cc(NC(=O)CCC(F)(F)F)ccc2O1	inactive
C[C@@H]1CN([C@H](C)CO)C(=O)c2cc(NC(=O)Nc3ccccc3)ccc2O[C@@H](C)CCCCO[C@@H]1CN(C)S(=O)(=O)c1ccccc1	inactive
COc1ccc(-c2cnc3c(c2)C(=O)N([C@@H](C)CO)C[C@@H](C)[C@H](CN(C)C(=O)Cc2ccncc2)O3)cc1	inactive
COc1ccc(S(=O)(=O)Nc2ccc3c(c2)C(=O)N([C@@H](C)CO)C[C@H](C)[C@@H](CN(C)C(=O)Nc2cccc4ccccc24)O3)cc1	inactive
O=C(Nc1ccc(-c2nc3ccc(NC(=O)c4ccc(Cl)cc4)cc3[nH]2)cc1)c1ccc(Cl)cc1	active
C[C@@H]1CN([C@@H](C)CO)C(=O)Cc2cc(NC(=O)Nc3ccc4c(c3)OCO4)ccc2O[C@H]1CN(C)Cc1ccc(Oc2ccccc2)cc1	inactive
C[C@@H]1CN([C@@H](C)CO)C(=O)c2cccc(NC(=O)c3nc4ccccc4s3)c2O[C@H]1CN(C)Cc1ccc(C(=O)Nc2ccccc2N)cc1	inactive
C[C@H](CO)N1C[C@H](C)[C@@H](CN(C)Cc2ccc(Oc3ccccc3)cc2)Oc2ccc(NS(=O)(=O)c3ccc(Cl)cc3)cc2C1=O	inactive
CCS(=O)(=O)Nc1ccc2c(c1)C(=O)N(C)[C@@H]1CC[C@H](CC(=O)N[C@H]3CCN(Cc4ccccc4)C3)O[C@@H]1CO2	inactive
C[C@@H]1CN([C@H](C)CO)C(=O)c2cc(NC(=O)Nc3ccccc3)ccc2O[C@H]1CN(C)Cc1ccc(C(F)(F)F)cc1	active
Cc1cc(Cn2c(=O)n(Cc3cnc(C)s3)c(=O)c3cc(S(=O)(=O)NC4(C)CC4)ccc32)n(C)n1	inactive
COC(=O)CCCCCCC(=O)Nc1ccc([C@H]2O[C@H](CSc3nc(-c4ccccc4)c(-c4ccccc4)o3)C[C@H](c3ccc(NC(=O)CCCCCCC(=O)OC)cc3)O2)cc1	inactive

SMILES	cytotoxicity call
COc1nn(C)cc1C(=O)Nc1ccon1	inactive
C[C@@H]1CCCCO[C@@H](CN(C)Cc2ccc3c(c2)OCO3)[C@H](C)CN([C@H](C)CO)C(=O)c2cc(NC(=O)C3CCCCC3)ccc2O1	inactive
CCC(=O)OCC(=O)C1(OC(=O)CC)C(C)CC2C3CCC4=CC(=O)C=CC4(C)C3(F)C(O)CC21C (configuration not stated)	inactive
C[C@@H]1CCCCO[C@H](CN(C)S(=O)(=O)c2ccccc2)[C@H](C)CN([C@@H](C)CO)C(=O)c2cc(NC(=O)NC3CCCCC3)ccc2O1	inactive
C[C@@H]1CN([C@@H](C)CO)C(=O)c2cc(-c3cncnc3)cnc2O[C@@H]1CN(C)C(=O)CN1CCOCC1	inactive
Oc1cccc(O)c1O	inactive
C[C@@H]1CN([C@@H](C)CO)C(=O)c2cc(NS(=O)(=O)c3ccc(Cl)cc3)ccc2O[C@@H]1CN(C)Cc1ccc(Cl)c(Cl)c1	active
C[C@H](CO)N1C[C@H](C)[C@@H](CN(C)Cc2ccncc2)Oc2cc(C#CCN(C)C)ccc2S1(=O)=O	inactive
C[C@@H]1CN([C@@H](C)CO)C(=O)Cc2cc(NC(=O)Nc3ccccc3)ccc2O[C@@H]1CN(C)C(=O)Nc1ccc(C(F)(F)F)cc1	inactive
C[C@@H]1CN([C@@H](C)CO)C(=O)Cc2cc(NC(=O)Cc3ccccc3)ccc2O[C@H]1CN(C)Cc1ccc(Oc2ccccc2)cc1	inactive
CC(=O)N1[C@H](CO)[C@@H](c2ccccc2)[C@H]1CNC(=O)CN1CCOCC1	inactive
C[C@@H]1CCCCO[C@@H](CN(C)S(=O)(=O)c2ccccc2)[C@H](C)CN([C@H](C)CO)C(=O)c2cc(NC(=O)c3ccccc3)ccc2O1	inactive
C[C@@H]1CN([C@@H](C)CO)C(=O)c2cc(NC(=O)CCN3CCOCC3)ccc2O[C@@H]1CN(C)S(=O)(=O)c1ccccc1	inactive
COc1ccc(NC(=O)N(C)C[C@@H]2Oc3c(NC(=O)CCCCCC(=O)Nc4ccccc4N)cccc3C(=O)N([C@@H](C)CO)C[C@H]2C)cc1	inactive
CCc1c(C)[nH]c(N2CCOCC2)nc1=O	inactive
C[C@H]1CN([C@@H](C)CO)C(=O)c2cc(NC(=O)Nc3ccccc3)ccc2O[C@H]1CN(C)C(=O)Nc1cccc2ccccc12	inactive
COCC(=O)Nc1ccc2c(c1)OC[C@@H](C)N(C(=O)CN1CCOCC1)C[C@@H](C)[C@H](OC)CN(C)C2=O	inactive
C[C@H](CO)N1C[C@H](C)[C@@H](CN(C)Cc2ccc(Oc3ccccc3)cc2)Oc2ccc(NC(=O)C3CCCCC3)cc2CC1=O	inactive
CCCCCCCCCCCCCCCC(=O)OC[C@@H](NC(=O)C(Cl)Cl)[C@H](O)c1ccc([N+](=O)[O-])cc1	inactive
C=CC1CN2CCC1CC2C(O)c1ccnc2ccc(OC)cc12.Cl (configuration not stated)	active
C[C@@H]1CN([C@@H](C)CO)C(=O)c2cc(NC(=O)Nc3ccccc3)ccc2O[C@@H](C)CCCCO[C@H]1CN(C)S(=O)(=O)c1cccc(F)c1	inactive
C[C@@H]1CCCCO[C@H](CN(C)Cc2ccc(C(F)(F)F)cc2)[C@H](C)CN([C@H](C)CO)C(=O)c2cc(NC(=O)Nc3ccc(F)cc3)ccc2O1	active
Nc1ncnc2c1ncn2[C@@H]1C=C[C@H](CO)O1	inactive
C[C@@H]1CCCCO[C@H](CN(C)CC2CCCCC2)[C@H](C)CN([C@@H](C)CO)C(=O)c2cc(NC(=O)NC3CCCCC3)ccc2O1	inactive

SMILES	cytotoxicity call
C[C@H](CO)N1C[C@H](C)[C@H](CN(C)Cc2ccccc2)Oc2ccc(NC(=O)Cn3cnnn3)cc2C1=O	inactive
C[C@@H]1CCCCO[C@@H](CN(C)Cc2ccccc2)[C@H](C)CN([C@H](C)CO)C(=O)c2cc(NC(=O)Nc3ccccc3)ccc2O1	active
COc1ccc(S(=O)(=O)Nc2cccc3c2O[C@H](CN(C)C(=O)Nc2c(C)noc2C)[C@H](C)CN([C@H](C)CO)C3=O)cc1	inactive
C[C@H](CO)N1C[C@H](C)[C@H](CN(C)C(=O)Nc2ccccc2)Oc2ccc(NC(=O)Nc3ccc(C(F)(F)F)cc3)cc2CC1=O	active
C[C@@H]1CN([C@@H](C)CO)C(=O)c2cccc(NC(=O)c3ccc(-c4nccs4)cc3)c2O[C@@H]1CN(C)Cc1ccc(C(=O)Nc2ccccc2N)cc1	active
Cc1ccc(-c2cc(C(F)(F)F)nn2-c2ccc(S(N)(=O)=O)cc2)cc1	active
C[C@@H]1CN([C@H](C)CO)C(=O)Cc2cc(NS(=O)(=O)c3ccc(F)cc3)ccc2O[C@H]1CN(C)CC1CC1	inactive
CO[C@H]1CN(C)C(=O)c2ccc(NS(C)(=O)=O)cc2OC[C@@H](C)N(C(=O)CN(C)C)C[C@@H]1C	inactive
C[C@@H]1CN([C@@H](C)CO)C(=O)Cc2cc(NC(=O)Nc3cccc4ccccc34)ccc2O[C@@H]1CN(C)C(=O)Nc1ccc(C(F)(F)F)cc1	inactive
C[C@@H]1CCCCO[C@@H](CN(C)CC2CCCCC2)[C@@H](C)CN([C@H](C)CO)C(=O)c2cc(NC(=O)CCCCCC(=O)Nc3ccccc3N)ccc2O1	inactive
C[C@H](CO)N1C[C@H](C)[C@H](CN(C)S(=O)(=O)c2cn(C)cn2)Oc2ccc(NS(=O)(=O)c3cn(C)cn3)cc2CC1=O	inactive
CN(C)C(=O)[C@@H]1[C@@H](CO)[C@@H]2Cn3c(ccc(C4=CCCC4)c3=O)[C@H]1N2S(=O)(=O)c1cn(C)cn1	inactive
CCC(C)C1OC2(CCC1C)CC1CC(CC=C(C)C(OC3CC(OC)C(OC4CC(OC)C(O)C(C)O4)C(C)O3)C(C)C=CC=C3COC4C(O)C(C)=CC(C(=O)O1)C34O)O2 (configuration not stated)	active
COC(=O)C[C@H]1CC[C@@H]2[C@H](COC[C@@H](O)CN2S(=O)(=O)c2cn(C)cn2)O1	inactive
C[C@@H]1CN([C@H](C)CO)C(=O)c2cc(NC(=O)CCCN(C)C)ccc2O[C@@H](C)CCCCO[C@H]1CN(C)S(=O)(=O)c1cn(C)cn1	inactive
C=C/C=C/C[C@@H](C)[C@@H](O)[C@H]1C(=O)N[C@@H](CC)C(=O)N(C)CC(=O)N(C)[C@@H](CC(C)C)C(=O)N[C@@H](C(C)C)C(=O)N(C)[C@@H](CC(C)C)C(=O)N[C@@H](C)C(=O)N[C@H](C)C(=O)N(C)[C@@H](CC(C)C)C(=O)N(C)[C@@H](CC(C)C)C(=O)N(C)[C@@H](C(C)C)C(=O)N1C	inactive
C[C@H](CO)N1C[C@H](C)[C@H](CN(C)S(=O)(=O)c2ccc(Cl)cc2)Oc2ccc(NC(=O)C3CC3)cc2CC1=O	inactive
Cc1ccc(F)cc1NC(=O)CN	inactive
COc1ccc(NC(=O)O[C@H]2[C@@H]3OC(=O)[C@H](Cc4cccc(Br)c4)C/C=C/C[C@@H](Cc4cccc(Br)c4)C(=O)O[C@H]3[C@@H](OC)O[C@@H]2CO)cc1	inactive
C[C@@H]1CCCCO[C@@H](CN(C)C(=O)Nc2ccc(C(F)(F)F)cc2)[C@H](C)CN([C@H](C)CO)C(=O)c2cc(NC(=O)Nc3ccc(F)cc3)ccc2O1	active
C[C@@H]1CCCCO[C@@H](CN(C)S(=O)(=O)c2cccs2)[C@H](C)CN([C@@H](C)CO)C(=O)c2cc(NC(=O)c3ccccc3)ccc2O1	inactive
C[C@@H]1CCCCO[C@@H](CN(C)C(=O)C2CCCCC2)[C@@H](C)CN([C@@H](C)CO)C(=O)c2cc(NS(=O)(=O)c3ccc(F)cc3)ccc2O1	inactive
CC(C)[C@@H](N)c1nc2ccccc2[nH]1	inactive
C[C@@H]1CN([C@@H](C)CO)C(=O)c2cc(NS(=O)(=O)c3cn(C)cn3)ccc2O[C@H]1CN(C)S(C)(=O)=O	active
